# High-throughput results deposited in PubChem by National Center for Advancing Translational Sciences (NCATS).
# hNpr1 antagonist: Natriuretic polypeptide receptor (hNpr1) antagonism - Primary qHTS | Atrial natriuretic peptide receptor 1 (Homo sapiens), P16066 | HEK293 hNpr1 GloSensor cGMP, ANP-stimulated luminescence | Potency, µM (titrated, usually from 46.3 µM), for the others: at the highest dose activity change, negative = inhibition, usual class: inhibitors | hit rate 1.6% among 76,000 | AID 1347048, 2019; calls by dose curve; also: nearly all actives have a fitted effect of over 60% in size
# Target sequence (P16066 whole entry, looked up): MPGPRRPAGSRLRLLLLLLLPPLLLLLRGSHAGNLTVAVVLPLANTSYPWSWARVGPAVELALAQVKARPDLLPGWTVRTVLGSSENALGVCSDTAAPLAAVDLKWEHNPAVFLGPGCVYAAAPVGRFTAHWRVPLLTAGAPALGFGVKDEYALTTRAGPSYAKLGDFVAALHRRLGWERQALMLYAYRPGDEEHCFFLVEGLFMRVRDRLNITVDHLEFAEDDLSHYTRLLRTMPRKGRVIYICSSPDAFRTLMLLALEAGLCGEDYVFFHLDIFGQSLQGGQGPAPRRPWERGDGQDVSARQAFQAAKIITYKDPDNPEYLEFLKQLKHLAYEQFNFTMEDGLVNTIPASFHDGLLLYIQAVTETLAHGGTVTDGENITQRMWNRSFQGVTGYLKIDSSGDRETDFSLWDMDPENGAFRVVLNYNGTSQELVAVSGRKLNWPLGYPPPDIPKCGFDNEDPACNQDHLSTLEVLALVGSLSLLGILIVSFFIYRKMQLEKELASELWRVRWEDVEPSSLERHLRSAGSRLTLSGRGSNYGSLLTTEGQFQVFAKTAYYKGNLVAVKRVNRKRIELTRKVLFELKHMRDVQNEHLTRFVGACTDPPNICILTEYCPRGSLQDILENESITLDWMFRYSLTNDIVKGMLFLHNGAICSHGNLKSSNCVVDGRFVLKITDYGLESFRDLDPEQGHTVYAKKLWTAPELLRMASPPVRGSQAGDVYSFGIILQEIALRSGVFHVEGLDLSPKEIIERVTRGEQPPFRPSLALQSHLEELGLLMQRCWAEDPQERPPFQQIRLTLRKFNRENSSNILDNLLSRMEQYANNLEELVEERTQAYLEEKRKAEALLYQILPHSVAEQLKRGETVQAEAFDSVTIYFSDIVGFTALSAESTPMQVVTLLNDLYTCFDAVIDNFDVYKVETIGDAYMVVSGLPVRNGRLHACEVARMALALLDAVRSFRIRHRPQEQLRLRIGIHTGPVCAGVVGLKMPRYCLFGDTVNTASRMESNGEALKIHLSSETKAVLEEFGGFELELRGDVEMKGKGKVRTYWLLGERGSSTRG
#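 Compound pre-incubated 30 min at room temperature on GloSensor-loaded HEK293 cells stably carrying hNpr1 and the pGS-40F cGMP biosensor. Stimulation uses hNppA at 0.1 nM final; luminescence is taken at baseline and 20 min post-agonist.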
# Luciferase inh: Firefly luciferase inhibition profiling of diverse chemical library using quantitative high-throughput screening. AID 1347043, 2019. purified P. pyralis luciferase, luminescence, biochemical. Luciferin 4-monooxygenase (Photinus pyralis), P08659. hit rate 2.5% among 76,000. Potency, µM (top dose mostly 115 µM), most hits filed as inhibitors; also: nearly all actives have a fitted effect of over 65% in size
#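 Inhibitors were tested against purified firefly luciferase in a biochemical, low-substrate format (both substrates at 10uM) and luminescence measured with a CCD imager.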
# HEK293 tox: Cytotoxic Profiling in HEK 293 Cell Line of Diverse Libraries Using Quantitative High-Throughput Screening; HEK 293 viability, ATP luminescence (CellTiter-Glo), 48-72 h; Potency, µM (titrated, usually from 115 µM), for inactives: at the highest dose activity change, negative = cytotoxicity, usual class: inhibitors; hit rate 6.6% among 94,000; AID 1345083, 2018; also: nearly all actives have a fitted effect of over 60% in size
#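 CellTiter-Glo luminescence (cellular ATP) was read after 48 or 72 hr of compound exposure at 37 degree Celsius. Cells were HEK 293 plated at 250 cells/well.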
# GPT2 inh: Primary qHTS assay for inhibitors of Glutamate pyruvate transaminase 2 (GPT2) | Alanine aminotransferase 2 (Homo sapiens), Q8TD30 | Recombinant GPT2, coupled pyruvate oxidase/HRP Amplex Red fluorescence | Potency, µM (titrated, usually from 57.7 µM), for the others: at the highest dose activity change, negative = inhibition, hits mostly inhibitors | hit rate 0.25% among 100,000 | AID 1671188, 2021; also: nearly all actives have a fitted effect of over 60% in size
#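 GPT2 10ng/uL, a-KG 250uM, L-Ala 2mM, HEPES pH7.5 + 0.0001% Tween; 30 min RT. Then Amplex mix (PO/HRP/ThPP), 30 min RT dark, fluorescence. AOA 50uM used as positive control.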
# NIH3T3 tox: Cytotoxic Profiling in NIH 3T3 Cell Line of Diverse Libraries Using Quantitative High-Throughput Screening. Potency, µM (doses to about 96.7 µM), inactives show at the highest dose activity change, negative = cytotoxicity, actives largely listed as inhibitors. NIH 3T3 viability, CellTiter-Glo ATP luminescence, 48-72 h. hit rate 4.3% among 94,000. AID 1345082, 2018; also: nearly all actives have a fitted effect of over 55% in size
#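 Luminescent ATP readout (CellTiter-Glo, 10 min RT) after 48 or 72 hr compound exposure of NIH 3T3 cells seeded at 400 cells/well in 1536-well format; quantitative HTS.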
# An asterisk follows results filed as active; i = inactive; ? = inconclusive; / = no result given; ! = not active in a repeat; [ ] = dose if it differs, or a comment. Shown are actives, neighbours in structure and some others; about 10% of the full set was active somewhere. Unless noted, calls follow the shape of the dose curve; as a rule, active = well fitted curve in the direction sought with a large enough effect; inconclusive = small, poorly fitted or top-dose-only effect, or another doubt; inactive = no such curve, though single readings can be large; an effect the other way counts as inactive or inconclusive. % is scaled to controls: 0 for no effect and ±100 for the full control effect; potency is read from the fitted curve at half-maximal effect.
SMILES,hNpr1 antagonist,Luciferase inh,HEK293 tox,GPT2 inh,NIH3T3 tox
CCCC(=O)NC1CN(c2ccnc3ccnn23)C1,/,/,-1%[172 µM],i,-14%[138 µM]
O=C(c1ccc(F)c(F)c1)N1CCCN(c2cc(-c3ccc(F)cc3)[nH]n2)CC1,-14%,i,?,0%,-5%
CCOC(=O)C1CCCN(C(=O)c2cn3cc(-c4ccccc4)sc3n2)C1 (stereo unspecified),/,/,?,-20%,?
O=C(Nc1nccs1)c1ccc2c(c1)OCCN(CCC(F)(F)F)C2,-13%[70.6 µM],?,?,-22%[88.5 µM],?
CCOC(=O)c1ccc(NC(=O)c2ccc3c(c2)N(CC)C2CCCN2C3=O)cc1 (stereo unspecified),-4%,i,?,4%,-40%
COC(=O)[C@@H]1Cc2c([nH]c3ccccc23)[C@H]2C[C@@H](NCCO)C[C@@H](c3ccc(F)cc3)N21,2%,i,28µM*,-4%,28µM*
Cc1ccccc1C(=O)N1CCCC(c2nn(-c3ccc(Cl)cc3)c(=O)[nH]2)C1 (stereo unspecified),-7%,i,?,4%,?
COc1ccc(NC(=O)C2(C)CN(C)Cc3ccc(NCc4ccccc4)nc32)cn1 (stereo unspecified),-17%[70.6 µM],i,79µM*,-1%[88.5 µM],79µM*
O=C(c1cc2n(n1)CC(c1ccc3c(c1)OCO3)OC2)N1CCCC1 (stereo unspecified),0%,i,?,4%,?
O=C(NCc1ccccc1)C1CCN(Cc2ccccc2-c2ccccc2F)CC1,/,/,50µM*,/,?
O=C(NCCCN1CCCc2ccccc21)C1Cn2cccc2C(=O)N1Cc1cccnc1 (stereo unspecified),-1%,i,i,?,4%
CCNC(=O)c1c(C)oc2c1CN(Cc1sccc1C)CC2,-17%,i,?,i,?
O=C(Nc1ccc2c(c1)OCO2)C1CCc2sc(C(=O)N3CCCC3)cc2C1 (stereo unspecified),?,?,32µM*,2%,22µM*
CC1=C[C@@H](CO)[C@H](C(C)C)C[C@H]1CC(=O)NCc1ccc(C(F)(F)F)cc1,0%[70.6 µM],i,40µM*,1%[88.5 µM],?
N#Cc1cccnc1-c1cccc(C(=O)NCCNC(=O)c2ccc(C(F)(F)F)cc2)c1,/,/,?,i,?
O=C(NCc1ccccc1F)c1ccc2oc(-c3cccnc3)nc2c1,/,/,?,i,-19%
COc1cccc(CN2CCCCCNC(=O)CC2c2ccccc2)c1OC (stereo unspecified),2%,i,?,-19%,?
COc1cccc(-c2ccc(CN3CCCC(NC(=O)c4cccc(Cl)c4)C3)cc2)c1 (stereo unspecified),/,/,?,i,32µM*
O=C(NCC1CCN(c2cc(-c3ccc(Cl)cc3)[nH]n2)CC1)c1cc(C2CC2)[nH]n1,?,?,?,?,35µM*
Cn1ncc2c(C(=O)NCc3cccc(Cl)c3)cc(-c3ccsc3)nc21,/,/,32µM*,5%,16µM*
COc1ccc(-c2cn3cc(C(=O)NCc4cccnc4)nc3s2)cc1,/,/,?,2%,?
CCn1ccc(C(=O)NC2CCCN(c3cc(-c4ccc(OC)cc4)[nH]n3)C2)n1 (stereo unspecified),0%,28µM*,?,-7%,-22%
O=C(NCc1cccc(C(F)(F)F)c1)C1CCN(Cc2ccccc2-c2cccnc2)CC1,/,/,?,-33%,?
CCNC(=O)N[C@@H]1C=C[C@@H](c2c(C)nn(-c3ccc(C(C)(C)C)cc3)c2C)C1,32µM*,?,35µM*,i,?
COc1ccc(F)cc1Nc1cnc2ccc(N(C)C)nn12,1%[70.6 µM],i,100µM*,?,?
SMILES,hNpr1 antagonist,Luciferase inh,HEK293 tox,GPT2 inh,NIH3T3 tox
COc1ccc(CC(=O)NCCNC(=O)c2ccc(-c3cncnc3)cc2)cc1,/,/,-10%,/,-23%
CN1c2cc(C(=O)Nc3cccc(F)c3)ccc2C(=O)N2CCCCC21 (stereo unspecified),-23%,25µM*,?,i,-22%
COc1cccc(CN2CC3(C2)C(=O)N(Cc2cccc(Cl)c2)C(=O)[C@@H]2C[C@@H](O)CN23)c1,1%,i,-17%,-5%,?
COc1cccc(Nc2ncc3c(n2)C(C)(C(=O)N2CC[S+](=O)([O-])CC2)CC3)c1 (stereo unspecified),3%[70.6 µM],i,2%[172 µM],i,100µM*
CC(C)Cc1cc(CNC(=O)Nc2nnc(C(C)(C)C)s2)on1,-22%,i,45µM*,i,?
O=C(NCCOc1ccccc1)c1ccc2c(c1)OCCN(CCC(F)(F)F)C2,-10%[70.6 µM],40µM*,?,?,-28%[138 µM]
CNC(=O)c1cc(-c2cnc(OC)nc2)cc2c1OCCN2Cc1cccnc1,-1%[70.6 µM],i,2%[172 µM],i,?
Cc1ccc(C)c(-c2ccc(C(=O)NCCCn3ccnc3C(C)C)cn2)c1,?,i,?,0%,?
O=C(NC1CCC1)c1ccc2nccn2c1,0%[70.6 µM],i,i,i,-2%[174 µM]
O=C(Nc1ccc2ncnc(N3CCCCC3)c2c1)c1c(F)cccc1Cl,-7%,i,50µM*,-15%,?
O=C1NCCCCCCN(C(=O)c2cccnc2)[C@H]2C[C@H](C(=O)N3CCc4ccccc4C3)C[C@@H]12,1%,i,-2%,i,28µM*
O=C(C[C@@H]1CCNC[C@@H]1Cc1cc(-c2ccc(F)cc2)on1)Nc1nccs1,-2%[70.6 µM],i,100µM*,-13%[88.5 µM],100µM*
Cc1ccccc1CN1CCCC12Cc1ccccc1CNC2=O (stereo unspecified),/,/,?,i,?
COc1ncccc1C(=O)N1CCC(CCC(=O)N2CCC(Cc3ccccc3)CC2)CC1,?,i,35µM*,i,?
COc1cccc(CN2Cc3cc(NC(=O)c4ccc([N+](=O)[O-])cc4)ccc3OCC2=O)c1OC,?,i,40µM*,4%,?
O=C(NCC1CCCCC1)C1CCN(c2nccc(Nc3ccccc3Cl)n2)CC1,/,/,35µM*,i,32µM*
